Test results from PubChem BioAssay (NCATS).
Inconclusive results are not listed. Active and inactive are the calls of the source. Calls come from the whole dose curve; as a rule, active = well fitted inhibition curve with a large enough effect; inconclusive = small, poorly fitted or top-dose-only effect; inactive = flat fitted curve, though single readings scatter.

Each compound was assayed on Zika virus NS2B-NS3 protease (assay: Primary screen GU AMC qHTS for Zika virus inhibitors (AID 1347154;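 note: 0% = no-inhibitor control and -100% = no-enzyme control; nearly all actives have a fitted effect of over 70% in size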)). Settings: Zika NS2B-NS3 unlinked protease, AMC fluorogenic substrate; series mostly up to 54.1 µM; activity change, negative = inhibition: at the top concentration.
Procedure, shortened: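 Unlinked Zika NS2B hydrophilic domain–NS3 protease complex at 25 nM in 10 mM Tris-HCl pH 8.0, 0.01% Tween 20, with an AMC peptide substrate. Fluorescence change (340/450 nm) over 15 min at room temperature, normalized to controls, fitted to 4-parameter Hill.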

Activity change, negative = inhibition, inactive:
CC[C@@H](C)[C@H](NS(=O)(=O)c1cccc2ccccc12)C(=O)N[C@H](C=O)Cc1c[nH]c2ccccc12 14.2%
CC12CCC3C(CCC4CC(O)CCC43C)C1CC=C2c1ccccc1 (stereo not given) 10.4%
O=C(O)C1CC(CCCP(=O)(O)O)CCN1 (stereo not given) 11.8%
COc1ccc(/C=C/C(=O)CC(=O)/C=C/c2cccc(O)c2OC)cc1O 11.3%
COCCNC(=O)COc1ccc(OCCNC[C@H](O)COc2ccccc2)cc1 15.4%
O=C(NCCCCN1CCN(c2cccc(Cl)c2Cl)CC1)c1ccc2c(c1)Cc1ccccc1-2 12.3%
S=C(NCCCc1cnc[nH]1)NCCCN(Cc1ccc(Cl)c(Cl)c1)c1ccc(Br)cn1 -3.81%
CCCCC/C=C/C=C1/C(=O)C=C[C@@H]1C/C=C\CCCC(=O)O 2.18% [at 6.83 µM]
C=C1/C(=C\C=C2\CCCC3(C)C2CCC3C(C)/C=C/C(O)C2CC2)CC(O)CC1O (stereo not given) 20.8%
C[C@H](CCC(=O)NCC(=O)O)C1CC[C@H]2[C@H]3C(C[C@H](O)[C@]12C)[C@@]1(C)CC[C@@H](O)C[C@H]1C[C@H]3O (stereo not given in full) 7.09%
Cc1ccccc1N1CCN(S(=O)(=O)CC23CCC(CC2NC(=O)C(N)CCS(C)(=O)=O)C3(C)C)CC1 (stereo not given) 6.65%
CCCCC/C=C\C\C=C/C=C/C=C/[C@@H](SC[C@H](N)C(=O)NCC(=O)O)[C@@H](O)CCCC(=O)O 13.3% [at 0.59 µM]
CC(C)CC(NC(=O)NC(CCC(=O)O)C(=O)O)C(=O)O (stereo not given) -3.77%
CCCCC/C=C\C/C=C\C/C=C\C/C=C\CCCCCC(=O)O -5.55% [at 6.83 µM]
C=C1O[C@@](CO)(n2cnc3c(N)ncnc32)[C@H](O)[C@@H]1O 12.2% [at 104 µM]
CN(C)CCC1(c2ccc(Cl)cc2)Cc2ccccc2C(=O)O1 (stereo not given) 16.6%
c1ccc(Oc2nc(NC3CCCCC3)c3[nH]cnc3n2)cc1 -3.56%
CCCCCCCCCCCCC/C=C/[C@@H](O)[C@H](CO)NC(=O)CCCCCCCCCCCCCCC 22% [at 6.83 µM]
CCOC(=O)C1OC1C(=O)NC(CC(C)C)C(=O)NCCC(C)C (stereo not given) 6.92% [at 104 µM]
O=C(NCCCN1CCCCCC1)C(c1ccccc1)C1CCCCC1 (stereo not given) 2.33%
Nc1ncnc2c1ncn2C1C[C@H](O)[C@@H](CO)O1 (stereo not given in full) 0.137%
CCCNC(=O)[C@H]1O[C@@H]1C(=O)N[C@H](C(=O)N1CCC[C@H]1C(=O)OC)[C@@H](C)CC 3.93%
OCC(O)COc1cccc2ccccc12 (stereo not given) 10.9%
Cc1nc2c(c(=O)[nH]1)CSCC2 4.07%
O=C(O)c1cc(Oc2ccc([N+](=O)[O-])cc2)cc(Oc2ccc([N+](=O)[O-])cc2)c1 -9.35%
CN(Cc1ccccc1)C(=O)[C@H](Cc1ccc2ccccc2c1)NC(=O)[C@@H]1C[C@@H](O)CN1C(=O)c1cn(C)c2ccccc12 -8.38%
COC(=O)/C=C/c1ccc(C(=O)NCC(=O)N[C@@H](CCC(=O)OC)C(=O)N[C@@H](CC(C)C)C(N)=O)cc1 1.49%
Cc1cc2nc3c(=O)[nH]c(=O)nc-3n(C)c2cc1C=O -4.72%
c1ccc(COCCCc2cnc[nH]2)cc1 10.3%
O=c1ccn([C@@H]2O[C@H](COP(=O)(O)O)[C@@H](O)[C@H]2O)c(=O)[nH]1 13.3%
NC(=NCc1ccc(Cl)cc1Cl)NC(=O)c1nc(Cl)c(N)nc1N 16.9%
CC(=Nc1ccccc1N)c1c(C)cc(=O)n(O)c1O -3.55%
COc1cccc(OC)c1-c1cc(C(=O)NC2(C(=O)O)C3CC4CC(C3)CC2C4)nn1-c1ccc(C(=O)N(C)CCCN(C)C)cc1C(C)C (stereo not given) 3.42%
CC[C@@H]1Cn2c(c3nc(-c4cc(Cl)cc(Cl)c4Cl)nc-3n(C)c2=O)N1 48.4%
N[C@@]1(C(=O)O)CN[C@@H](C(=O)O)C1 24.1%
CCn1c(=O)n(C2=C(CO)CN(CC3CCCCCCC3)CC2)c2ccccc21 -12.9%
Nc1ncnc2c1ncn2[C@@H]1O[C@H](COP(=O)(O)OP(=O)(O)CP(=O)(O)O)[C@@H](O)[C@H]1O 0.833%
COC(C)(C)CCCC(C)C/C=C/C(C)=C/C(=O)O (stereo not given) 15.8%

Potency, inactive:
CCCCC[C@H](O)/C=C/C=C\CCCCCCCC(=O)O
C=CC1CN2CCC1C[C@H]2C(O)c1ccnc2ccc(OC)cc12 (stereo not given in full)
